In the library only some 11% were active in any assay of this set; here they are far more common.
CBFb RUNX1 block = qHTS Assay for Compounds Blocking the Interaction Between CBF-beta and RUNX1 for the Treatment of Acute Myeloid Leukemia; Runt-related transcription factor 1 (Homo sapiens) + Core-binding factor subunit beta …; AlphaScreen CBFb-His/RUNX1-biotin binding, biochemical; 230,000 tested, under 10 active; Potency, µM (titrated, usually from 59.8 µM), for the others: at the highest dose activity, negative = inhibition, hits mostly inhibitors; further: % of control where 0% means no effect
Target sequence (Q01196 whole entry, looked up): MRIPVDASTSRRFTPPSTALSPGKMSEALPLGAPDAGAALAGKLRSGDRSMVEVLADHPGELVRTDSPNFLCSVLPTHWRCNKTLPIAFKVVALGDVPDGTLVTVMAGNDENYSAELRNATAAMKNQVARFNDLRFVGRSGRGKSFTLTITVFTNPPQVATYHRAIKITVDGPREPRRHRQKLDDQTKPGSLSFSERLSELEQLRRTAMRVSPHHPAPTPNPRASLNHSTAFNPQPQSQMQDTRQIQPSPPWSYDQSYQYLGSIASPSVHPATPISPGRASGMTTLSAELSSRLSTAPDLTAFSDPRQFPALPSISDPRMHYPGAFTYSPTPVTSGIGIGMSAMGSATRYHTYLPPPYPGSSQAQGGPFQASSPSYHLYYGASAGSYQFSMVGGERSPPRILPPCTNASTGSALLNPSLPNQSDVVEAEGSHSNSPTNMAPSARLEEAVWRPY
Target sequence (Q13951 whole entry, looked up): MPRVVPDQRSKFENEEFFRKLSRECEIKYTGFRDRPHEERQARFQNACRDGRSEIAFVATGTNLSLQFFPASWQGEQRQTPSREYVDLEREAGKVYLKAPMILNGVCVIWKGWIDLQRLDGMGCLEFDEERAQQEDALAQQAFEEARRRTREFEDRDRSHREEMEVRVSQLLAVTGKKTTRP
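AlphaScreen proximity signal reports loss of binding between His-tagged CBF-beta and biotin-labelled RUNX1, each at 30 nM. Proteins are pre-associated for 20 minutes, compounds added for 15 minutes, then beads for 90 minutes, all at ambient temperature.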
HTT aggregate = qHTS Multiplex Assay to Identify Dual Action Probes in a Cell Model of Huntington: Aggregate Formation (GFP); PC12 HttQ103-GFP aggregates, Acumen cytometry, 40 h; Potency, µM (doses to about 46.1 µM), for inactives: at the highest dose activity change, negative = inhibition, actives largely listed as inhibitors; actives 1.1% (n = 220,000); AID 1688, 2009; further: potency means the concentration at half of the fitted maximal effect; on the % scale 0 is the no-effect control and ±100 the full control effect; nearly all actives have a fitted effect of over 60% in size
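PC12 cells stably carrying ecdysone-inducible HTT exon 1 Q103–GFP were induced with tebufenozide (100 nM final) and treated with library compounds in titration. GFP aggregates in lysates were counted by laser scanning cytometry.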
PNC assembly inh = High Content Assay for Compounds that inhibit the Assembly of the Perinucleolar Compartment; PC3M PTB-GFP, PNC prevalence imaging, 16 h; stronger effect = lower value; AID 2417, 2010; actives 3.1% (n = 140,000); activity change (PNC), negative = inhibition, % at 10 µM;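 active means readout at or below -70, meaning at least 70% loss of cells showing the perinucleolar compartment, a nuclear body marking cancer cells; inconclusive means readout between -30 and a set limit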;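 further: plate controls were DMSO wells for no effect and camptothecin positive control wells for full effect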
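Compounds are pinned in duplicate onto adhered PC3M cells stably expressing GFP-tagged PTB and incubated 16 h at 37 C. Cells are then fixed, nuclei stained with Hoechst, and PNC-positive cells counted.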
HTT ATP protect = qHTS Multiplex Assay to Identify Dual Action Probes in a Cell Model of Huntington: Cytoprotection (ATP). PC12 HTT-Q103 induced, cytoprotection, ATP luminescence, 40 h. Potency, µM (titrated, usually from 56.4 µM), for inactives: cytoprotection (ATP increase), actives largely listed as activators. actives 0.14% (n = 230,000). AID 1471, 2008; further: potency means the concentration at half of the fitted maximal effect; % of control where 0% means no effect; nearly all actives have a fitted effect of over 45% in size
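Compounds were screened for protection of PC12 cells against cell death after tebufenozide induction (100 nM final) of mutant Huntingtin exon 1 (Q103) fused to GFP.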
ALDH1A1 block = qHTS Assay for Inhibitors of Aldehyde Dehydrogenase 1 (ALDH1A1). Aldehyde dehydrogenase 1A1 (Homo sapiens), P00352. Purified ALDH1A1, NADH fluorescence, propionaldehyde substrate. Potency, µM (titrated, usually from 75.3 µM), inactives show at the top dose activity, negative = inhibition, actives largely listed as inhibitors. actives 7.3% (n = 220,000); active means well fitted inhibition curve with a large enough effect, not every such curve was filed as active; inconclusive means small, poorly fitted or top-dose-only effect, or another doubt; inactive means no such curve, though single readings can be large or run the other way;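 further: potency means the concentration at half of the fitted maximal effect; plate controls were no enzyme wells and a reference inhibitor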
HPGD block = qHTS Assay for Inhibitors of HPGD (15-Hydroxyprostaglandin Dehydrogenase) | purified HPGD, NADH fluorescence kinetic, PGE2 substrate | 15-hydroxyprostaglandin dehydrogenase [NAD(+)] (Homo sapiens), P15428 | actives 4.3% (n = 150,000) | Potency, µM, for inactives: top-dose activity change, negative = inhibition, most hits filed as inhibitors | AID 894, 2007; active means well fitted inhibition curve with a large enough effect, not every such curve was filed as active; inconclusive means small, poorly fitted or top-dose-only effect, or another doubt; inactive means no such curve, though single readings can be large or run the other way; further: potency means the concentration at half of the fitted maximal effect; on the % scale 0 is the no-effect control and ±100 the full control effect
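20 nM HPGD preincubated 15 min at room temperature with compound in 50 mM Tris-HCl pH 8, 0.01% Tween 20. Started with 1 mM NAD+ and 30 uM prostaglandin E2; NADH fluorescence (360/450 nm) read 5 times over 30-s intervals, last minus first.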
The depositor's hits bear a star; ? = inconclusive; . = no result shown; [ ] = remark or other dose. Unless noted, the call rests on the fitted dose curve; in most records, active means well fitted curve in the direction sought with a large enough effect; inconclusive means small, poorly fitted or top-dose-only effect, or another doubt; inactive means no such curve, though single readings can be large; an effect the other way counts as inactive or inconclusive.

SMILES	CBFb RUNX1 block	HTT aggregate	PNC assembly inh	HTT ATP protect	ALDH1A1 block	HPGD block
CCCC[C@]1(C2CCCC2)Cc2cc(OCC(=O)O)c(Cl)c(Cl)c2C1=O	.	.	.	22.9%[1.9 µM]	.	.
COCCn1c(=O)c(-c2cn(C)c3ccccc23)nc2cnc(Oc3ccccc3)nc21	.	.	.	?	?	-3.4%
COc1ccc(OCC(=O)Nc2ccc(C)c(S(=O)(=O)N(C)C)c2)cc1	-2.9%	-13.2%	.	-23.3%	28.2µM*	.
Cn1ncc(Oc2ccc([N+](=O)[O-])cc2)c(Cl)c1=O	12.0%	7.0%[9.22 µM]	.	-4.4%[10 µM]	.	.
NC(=O)CN(N=Nc1cccc([N+](=O)[O-])c1)c1cccc([N+](=O)[O-])c1	-2.8%	-7.0%	.	-24.0%	1.78µM*	.
CC1CCc2c(C(=O)NCC3CCCO3)csc2C1 (centres undefined)	14.2%	10.5%	-10.8	-110.1%	?	7.94µM*
C=CCc1ccc(OCC(O)COc2ccc(CC=C)cc2OC)c(OC)c1	11.8%	?	-0.1	5.2%	10µM*	-7.2%
O=C(c1ccco1)N1CCC2(CC1)CN(c1cccc(-c3ccccc3)c1)C2	.	.	.	-57.4%	?	?
COc1ccc(C2CC(C(F)(F)F)n3nc(C(=O)N(C)Cc4cn(C)nc4C)c(Cl)c3N2)cc1 (centres undefined)	-1.7%	-8.4%	?	-11.3%	-1.3%	-5.7%
CCCCC1=CC2=C(OC(C)=O)C(=O)C(C)(OC(=O)CCC(=O)OC)C(=O)C2=CO1 (centres undefined)	-6.5%	.	.	?	0.1%	-8.6%
O/N=C1/CCCSc2ccccc21	0.2%	-1.3%	-23.9	-13.9%	13.8%	11.2µM*
Cc1ccc2cc3c(nc2c1)OCC3	8.8%	-24.8%[9.22 µM]	.	-13.0%[10 µM]	.	.
COC(=O)C1(C)C=CC2(CCCCC2)N1C(=O)c1ccccc1 (centres undefined)	11.8%	.	.	-63.4%	4.4%	-8.7%
O=C(CN1C(=O)COc2ccccc21)Nc1ccc2c(c1)OCCO2	0.0%	-7.9%	?	-0.1%	-8.0%	-10.7%
Cc1ccc(CN2C(=O)CCC2C(=O)NCCN(CC(C)C)CC(C)C)cc1 (centres undefined)	12.4%	-1.1%	-25.2	-17.3%[10 µM]	22.4µM*	-7.2%
CCCC(=O)c1c[nH]c(C(=O)NCc2cccnc2)c1	-0.8%	5.4%[9.22 µM]	.	-2.4%	28.2µM*	.
COc1ccc(OCC(=O)NC(=S)NNC(=O)COc2ccc(Br)cc2Cl)cc1	-5.6%	-11.1%[9.22 µM]	.	-65.3%	11.2µM*	.
CCOCCCNC(=O)c1cc2c(=O)n3cccc(C)c3nc2n1C	8.2%	-26.2%	-115.7*	-42.3%	?	?
COc1ccc(NC(=S)NC(=O)c2ccccc2Cl)cc1	4.0%	-17.2%	.	19.9%	12.6µM*	.
CC(=O)Nc1ccc(NC(=O)c2ccc(COc3ccc4c(C)cc(=O)oc4c3)cc2)cc1	-19.2%	-10.9%	-16.0	-3.7%[10 µM]	?	?
COc1ccccc1-c1ccc(SCc2ccccc2)nn1	14.3%	0.7%	.	-32.1%	1.7%	.
c1ccc(C2OC3c4cccc5cccc(c45)C3N2c2ccccc2)cc1 (centres undefined)	1.9%	11.2µM*	10.8	24.6%[10 µM]	?	-14.8%
CC1=C(/C=C/C(C)=C/C=C/C(C)=C\C(=O)O)C(C)(C)CCC1	-0.9%	.	.	-62.1%	?	-13.6%
CC1OC(OC2C(OC3C(O[C@H]4CC[C@]5(C)C6C=C[C@]78OC[C@@]9(CC[C@@H](C)[C@H](C)C97)[C@H](O)C[C@@]8(C)[C@]6(C)CC[C@H]5C4(C)C)OC(C)C(O)C3O)OC(CO)C(O)C2O)C(O)C(O)C1O (some centres undefined)	-1.5%	0.6%[9.22 µM]	.	2.5%[10 µM]	.	.
O=C(Nc1ccc(Cl)cn1)c1cc(S(=O)(=O)N2CCCCC2)ccc1Cl	3.0%	7.0%	-16.4	6.0%[0.074 µM]	28.2µM*	-13.2%
COc1ccc(C(=O)NNC(=S)NC2CCCCC2)cc1OC	-0.7%	-4.0%	2.8	3.4%	10.6%	-5.3%

Source: PubChem (National Center for Advancing Translational Sciences (NCATS))
